In all, about 220,000 compounds went through this assay and about 2,000 (0.91%) were called active. Inconclusive results (about 2%) are left out. A selection follows. Potency and affinity values are given separately. Unmarked numbers belong to inactive results. No stated cut-off is given here; in the data, inconclusive means inhibition above about 80% without an active follow-up result; inactive means below that; test concentration not stated here.
Assay: M. tuberculosis H37Rv growth inhibitors, H37Rv strain (AID 1626);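 further: bacteria incubated seven days before Alamar blue readout; 0% = bacteria only wells and 100% = bacteria with antibiotic wells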
Details: stronger effect = higher value, concentration not given here
With Cc1ccc(C)n1-c1c(C(=O)NN)cnn1-c1ccccc1 the inhibition was -0.22%. C=CCn1c(-c2cccnc2)n[nH]c1=S showed an inhibition of 4.66%. With O=C1CCC/C(=N\NC(=O)COc2ccc(Cl)cc2)C1 the inhibition was -2.69%. O=C(Cn1cnc2ccccc2c1=O)Nc1ccccc1N1CCOCC1 gave an inhibition of 2.06%. Compound CN1CCN(c2ccccc2NC(=O)c2cc(Br)ccc2Cl)CC1 has an inhibition of 12.3%. With COC(=O)C(Cc1ccccc1)NC(=S)NC(=O)c1ccccc1 (stereo unspecified) the inhibition was 3.22%. With COc1cc(-c2nnc(SCC(=O)N3CCCC3)o2)cc(OC)c1OC the inhibition was -3.99%. In the case of CCOC(=O)c1c(C)[nH]c(C)c1C(=O)CSc1nnc(-c2cc(OC)c(OC)c(OC)c2)o1, the inhibition was -2.95%. COc1ccc(N2CCC(CNC(=O)Nc3cccc(OC)c3)C2)cc1 (stereo unspecified) showed an inhibition of 8.56%. In the case of CCOCC(=O)Nc1ccc([N+](=O)[O-])cc1C, the inhibition was 4.52%. COc1ccc(NC(=S)N2C3CCC2CC(NC(=O)NC24CC5CC(CC(C5)C2)C4)C3)c(OC)c1 (stereo unspecified) showed an inhibition of 40.3%. COc1ccc(CC2(CO)CCN(Cc3cc4ccccc4o3)CC2)cc1 showed an inhibition of 5.84%. Compound CC(Sc1ccccc1)C(=O)NN=C1CCCC1 (stereo unspecified) has an inhibition of -0.55%. COc1ccc(N2CCN(CC(=O)Nc3nnc(-c4ccccc4)s3)CC2)cc1 showed an inhibition of 73.3%. For CC1CCc2nc(NC(=O)CN3CCN(Cc4ccc5c(c4)OCO5)CC3)sc2C1 (stereo unspecified), the inhibition was 64.4%. CC1CCc2nc(NC(=O)CN3CCN(c4ccc(F)cc4)CC3)sc2C1 (stereo unspecified) gave an inhibition of 18.4%. With CC1CCc2nc(NC(=O)CN3CCOCC3)sc2C1 (stereo unspecified) the inhibition was 23.3%. O=C(O)c1ccccc1NC(=S)NC(=O)c1sc2ccccc2c1Cl showed an inhibition of -3.63%. CCOC(=O)C(C)Sc1nc(=O)n2ccccc2n1 (stereo unspecified) showed an inhibition of -0.38%. In the case of Clc1cccc(Cl)c1CSc1nnc(CN2CCOCC2)n1-c1ccccc1, the inhibition was -7.41%. O=C(O)CCC(=O)Nc1ccc(Br)cc1C(=O)c1ccc(Cl)cc1 gave an inhibition of -5.88%. COc1ccccc1COCC(O)CN(Cc1ccco1)Cc1ccccc1O (stereo unspecified) showed an inhibition of 11.4%. For COc1ccc(/C=C/C(=O)C(C)(C)C)cc1OC, the inhibition was 7.04%. Compound COc1ccc(/C=C/C(=O)O)cc1OC has an inhibition of -4.92%. Compound CCOC(=O)c1cc(-c2ccccc2)sc1NC(=O)C(C)OC(=O)c1ccncc1 (stereo unspecified) has an inhibition of 0.66%. In the case of C=CCSc1nc(C)cc(C(=O)OCC)c1C#N, the inhibition was -3.16%. COc1ccccc1C(=O)O/N=C(\c1ccccc1)c1ccncc1 gave an inhibition of 3.28%. CCOC(=O)N/N=C/C=C/c1ccccc1 gave an inhibition of -6.43%. For CCOc1cccc(/C=C/C(=O)O)c1, the inhibition was 4.51%. In the case of Oc1csc(Cc2nc(-c3ccc(Br)cc3)cs2)n1, the inhibition was 38.3%. For Cc1cccc(NC(=O)c2c(O)c3cccc4c3n(c2=O)CCC4)n1, the inhibition was -9.1%. In the case of O=C(NCc1cccnc1)c1c(O)c2cccc3c2n(c1=O)CCC3, the inhibition was -3.06%. Work on CCNCCNC(=O)c1c(O)c2cccc3c2n(c1=O)CCC3 yielded an inhibition of 1.67%. In the case of CCCCNC(=O)c1c(O)c2cccc3c2n(c1=O)CCC3, the inhibition was 3.46%. CNC(=O)c1c(O)c2cccc3c2n(c1=O)CC3 gave an inhibition of -2%. Work on O=C(Nc1ccccn1)c1c(O)c2cccc3c2n(c1=O)CCC3 yielded an inhibition of -3.22%. For COc1ccc(-n2cnnc2SCC(=O)Nc2cccnc2Cl)cc1, the inhibition was 2.1%. In the case of O=C(Nc1nccs1)c1ccc(Cl)c(S(=O)(=O)N2CCOCC2)c1, the inhibition was -20.2%. CC1C(c2ccccc2)=NNc2nc3c(c(=O)n(C)c(=O)n3C)n21 (stereo unspecified) gave an inhibition of -9.85%. With Cc1cccc2c1CC(C)(C)N=C2C1=C(O)CC(C)(C)CC1=O the inhibition was 2.19%. With CC(=O)Nc1ccc(NC(=O)CCc2nc3ccccc3c(=O)[nH]2)cc1 the inhibition was 2.86%. Work on O=c1[nH]c(=O)n(CCc2ccccc2)c(O)c1C=NCc1ccc2c(c1)OCO2 yielded an inhibition of -3.13%. With Cn1c(N)c(C(=O)/C=C/c2ccccc2)c(=O)[nH]c1=O the inhibition was -9.59%. CCCCn1c(O)c(C(C)=NCc2ccc3c(c2)OCO3)c(=O)[nH]c1=O gave an inhibition of 10.3%. CCCCn1c(O)c(C(CC)=NCc2ccc3c(c2)OCO3)c(=O)[nH]c1=O gave an inhibition of -0.92%. With COc1ccc(/C=C/C(=O)c2c(O)n(CCC3=CCCCC3)c(=O)[nH]c2=O)cc1OC the inhibition was 36.6%. In the case of O=C(/C=C/c1c[nH]c2ccccc12)c1c(O)n(CCc2ccccc2)c(=O)[nH]c1=O, the inhibition was 22.5%. COc1cc(/C=C/C(=O)CC(=O)/C=C/c2ccc(O)c(OC)c2)ccc1O gave an inhibition of 7.76%. With Cc1cc(C)c(C(=O)/C=C/c2ccc3c(c2)OCO3)c(=O)[nH]1 the inhibition was -2.72%. COc1ccc(CN(C)CC(=O)Nc2sc3c(c2C#N)CCC3)cc1OC showed an inhibition of 3.36%. Cc1ccc(/C=N/NC(=O)CCCOc2ccc(Cl)cc2Cl)cc1[N+](=O)[O-] showed an inhibition of -5.05%.

Reference: PubChem BioAssay AID1626 (SRMLSC, 2009)
